From PubChem BioAssay AID488840 (Broad Institute, 2010)
Out of some 1,400 compounds screened, about 45 (3%) were called active. These entries were drawn from the full list. Potency and affinity values are given separately. Unmarked numbers belong to inactive results.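 Rule for the calls: active = half-maximal dose of signal decrease from fit no higher than ten times the top valid tested dose; inconclusive = fit invalid, or curve flat with 30 to 70% inhibition; inactive = the rest.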

Target: Lysine-specific demethylase 4A (Homo sapiens) (UniProt O75164)
Sequence (O75164 whole entry, looked up): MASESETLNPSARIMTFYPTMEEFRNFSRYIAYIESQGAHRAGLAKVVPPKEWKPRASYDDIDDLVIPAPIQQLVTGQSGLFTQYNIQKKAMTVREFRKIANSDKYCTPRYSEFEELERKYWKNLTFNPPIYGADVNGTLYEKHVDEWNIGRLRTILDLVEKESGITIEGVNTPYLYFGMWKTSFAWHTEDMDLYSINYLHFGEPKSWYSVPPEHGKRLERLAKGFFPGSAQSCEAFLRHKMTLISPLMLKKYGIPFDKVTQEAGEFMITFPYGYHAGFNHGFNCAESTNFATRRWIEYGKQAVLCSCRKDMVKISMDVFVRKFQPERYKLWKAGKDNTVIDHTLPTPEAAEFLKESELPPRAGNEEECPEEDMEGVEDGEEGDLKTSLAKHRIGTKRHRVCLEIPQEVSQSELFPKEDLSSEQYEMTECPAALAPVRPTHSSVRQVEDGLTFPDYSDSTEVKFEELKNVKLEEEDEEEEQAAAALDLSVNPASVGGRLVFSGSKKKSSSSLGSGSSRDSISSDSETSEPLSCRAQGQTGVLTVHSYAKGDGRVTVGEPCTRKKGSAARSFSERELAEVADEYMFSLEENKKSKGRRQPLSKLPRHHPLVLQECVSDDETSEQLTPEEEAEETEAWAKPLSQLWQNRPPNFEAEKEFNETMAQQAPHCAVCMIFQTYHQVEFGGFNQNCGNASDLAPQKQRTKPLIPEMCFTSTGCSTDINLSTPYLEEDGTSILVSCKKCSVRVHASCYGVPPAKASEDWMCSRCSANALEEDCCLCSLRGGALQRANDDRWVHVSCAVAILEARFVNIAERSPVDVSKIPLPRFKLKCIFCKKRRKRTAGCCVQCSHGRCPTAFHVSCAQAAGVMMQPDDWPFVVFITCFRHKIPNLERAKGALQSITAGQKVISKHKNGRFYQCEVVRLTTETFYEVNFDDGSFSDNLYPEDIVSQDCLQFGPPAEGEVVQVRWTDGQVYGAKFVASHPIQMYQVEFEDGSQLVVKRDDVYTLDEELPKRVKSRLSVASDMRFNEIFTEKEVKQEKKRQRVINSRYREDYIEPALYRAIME
Experiment: inhibition of JMJD2A H3K9me3 demethylation – biochemical, DELFIA europium, cherry-picked samples, selectivity assay for GASC-1 inhibitor project, dose response (AID 488840);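 note: europium signal reports the dimethyl H3K9 product detected by antibody so inhibitors lower it; 0% = median of neutral control wells and -100% = median of positive control wells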
Conditions: GST-JMJD2A(1-420) H3K9me3 demethylation; series mostly up to 6 µM; activity change, negative = inhibition: at the top concentration

| SMILES | activity change, negative = inhibition [%] |
| --- | --- |
| COc1ccc(/C=N/n2c(=O)[nH]c3c([nH]c4ccc(Br)cc43)c2=O)cc1CN1CCOCC1 | 2.87 |
| COc1ccc(S(=O)(=O)N(C)C[C@H]2Oc3ccc(NC(=O)Cn4cnnn4)cc3C(=O)N([C@H](C)CO)C[C@@H]2C)cc1 | -2.83 |
| C=CCNCCOc1cccc(Br)c1 | -3.77 |
| O=C(NCc1ccccn1)c1cn(Cc2ccccc2)nn1 | -6.48 |
| CC(=O)Nc1ccc(NC(=O)Cn2cnc3c(cnn3C(C)(C)C)c2=O)cc1 | -13.6 |
| Cc1ccc(S(=O)(=O)N2[C@@H](c3ccc(C#N)cc3)C(C(=O)O)=C[C@H]2C(C)(C)C)cc1 | -3.84 |
| CC[C@@]1(C(=O)OC)N[C@H](CN(C)C(=O)Nc2ccc(Cl)cc2)[C@@H]2C(=O)N(Cc3ccccc3)C(=O)[C@@H]21 | 3.72 |
| O=C(c1cc2ccccc2oc1=O)N1CCN(CCc2ccccc2)CC1 | 1.84 |
| Cc1cccc(OCc2nnc(SCC(=O)Nc3cccc(C(=O)N4CCOCC4)c3)o2)c1C | -0.255 |
| N=c1n(CC(=O)c2cccc([N+](=O)[O-])c2)c2ccccc2n1Cc1ccccc1 | 1.29 |
| Nc1cccc(C(=O)Nc2ccco2)c1 | -3.86 |
| COc1cc2[nH]c(=O)n(CCCCCC(=O)NCCCN3CCCC3=O)c(=O)c2cc1OC | 1.66 |
| CC(=O)c1sc(NC(=O)c2ccc(C)cc2)nc1C | -7.38 |
| Cc1ccc(CNC(=O)Cc2ccc(-c3ccccc3)cc2)cc1 | 6.79 |
| CCN1CCC(=NNC(=O)c2ccc(C)c([N+](=O)[O-])c2)CC1 | 0.261 |
| Cc1ccc(C2CC(c3ccccc3)=NN2C(=S)Nc2ccccc2)o1 (centres undefined) | 3.02 |
| CC(C)C[C@H](NC(=O)N1CCCCCC1)C(=O)O | 0.718 |
| O=C(NNC(=O)c1cccs1)c1ccc([N+](=O)[O-])cc1 | -5.67 |
| CC1=NN(C(N)=S)C(=O)C1N=Nc1c(C)cc(C)cc1C (centres undefined) | 3.02 |
| Cc1ccccc1CNc1nnnn1C | -0.727 |

| SMILES | activity change, negative = inhibition [%] |
| --- | --- |
| C=CCn1c(O)c(N=Nc2ccccc2C)c2ccccc21 | -6.46 |
| COC(=O)c1cc(NC(=O)CSc2nncn2C)cc(C(=O)OC)c1 | 0.678 |
| COC(C/C=C\[C@H](O)[C@H](C)OCc1ccccc1)OC | 2.1 |
| CC(C)(C)OC(=O)C[C@@H]1C/C=C\C[C@H](CC(=O)N[C@H](CO)Cc2ccccc2)C(=O)N[C@@H](Cc2ccccc2)COC1=O | 0.0527 |
| C[C@H](CO)N1C[C@H](C)[C@@H](CN(C)Cc2ccc(Cl)c(Cl)c2)Oc2c(NS(=O)(=O)c3cn(C)cn3)cccc2C1=O | -0.723 |
| CCOCCCNC(=O)c1c[nH]c2ccc(C)cc2c1=O | 0.456 |
| Cc1ccccc1CN1C(=O)C(O)(CC(=O)c2ccncc2)c2ccccc21 (centres undefined) | -4.55 |
| Cc1ccc(CNC(=O)[C@@H](NC(=O)Cc2ccccc2)C(C)C)cc1 | 2.23 |
| O=C(Cc1ccccc1)NC1(O)C(=O)c2ccccc2C1=O | -4.47 |
| COc1ccc(OC)c(/C=C2\SC(=S)N(Cc3cccnc3)C2=O)c1 | 0.643 |
| COc1ccc(OCC(=O)N/N=C/C(C)=C/c2ccco2)c(Br)c1 | -1.99 |
| COc1ccccc1N1CCN(C(=O)CSc2nc(C)cc(=O)[nH]2)CC1 | -2.92 |
| COc1ccc(-c2nnc(SC(C)C(=O)NCc3ccc4c(c3)OCO4)n2Cc2ccco2)cc1 (centres undefined) | 5.3 |
| CCN(CC)C(=O)N1CCc2ccccc2C1CN1C(=O)c2ccccc2C1=O (centres undefined) | -1.77 |
| C=CCc1c(C)nc(SC(C)C)[nH]c1=O | -9.55 |
| O=C(Cn1cnc2c(OCc3ccccc3)ncnc21)N1CCN(c2ccccn2)CC1 | -3.78 |
| CC(=O)c1ccc(O[C@@H]2O[C@H](CO)[C@@H](O)[C@H](O)[C@H]2O)cc1 | -4.17 |
| CC(C)(O)[C@H](O)Cc1cc2ccc(=O)oc2cc1O[C@@H]1O[C@H](CO)[C@@H](O)[C@H](O)[C@H]1O | -0.509 |
| COC(C(=O)Nc1ccc(NC(=O)C(OC)c2ccccc2)cc1)c1ccccc1 (centres undefined) | 3.15 |
